JMJD2A Tudor inh – qHTS Assay for Inhibitors of JMJD2A-Tudor Domain | Lysine-specific demethylase 4A (Homo sapiens), O75164 | AlphaScreen JMJD2A-Tudor / H3K4me3 peptide binding | Potency, µM (doses to about 114 µM), for the others: at the highest dose activity change, negative = inhibition, actives largely listed as inhibitors | 4.4% of 390,000 active | AID 504339, 2011; further: on the % scale 0 is the no-effect control and ±100 the full control effect; nearly all actives have a fitted effect of over 50% in size
Target sequence (O75164 whole entry, looked up, the tested form may be a part): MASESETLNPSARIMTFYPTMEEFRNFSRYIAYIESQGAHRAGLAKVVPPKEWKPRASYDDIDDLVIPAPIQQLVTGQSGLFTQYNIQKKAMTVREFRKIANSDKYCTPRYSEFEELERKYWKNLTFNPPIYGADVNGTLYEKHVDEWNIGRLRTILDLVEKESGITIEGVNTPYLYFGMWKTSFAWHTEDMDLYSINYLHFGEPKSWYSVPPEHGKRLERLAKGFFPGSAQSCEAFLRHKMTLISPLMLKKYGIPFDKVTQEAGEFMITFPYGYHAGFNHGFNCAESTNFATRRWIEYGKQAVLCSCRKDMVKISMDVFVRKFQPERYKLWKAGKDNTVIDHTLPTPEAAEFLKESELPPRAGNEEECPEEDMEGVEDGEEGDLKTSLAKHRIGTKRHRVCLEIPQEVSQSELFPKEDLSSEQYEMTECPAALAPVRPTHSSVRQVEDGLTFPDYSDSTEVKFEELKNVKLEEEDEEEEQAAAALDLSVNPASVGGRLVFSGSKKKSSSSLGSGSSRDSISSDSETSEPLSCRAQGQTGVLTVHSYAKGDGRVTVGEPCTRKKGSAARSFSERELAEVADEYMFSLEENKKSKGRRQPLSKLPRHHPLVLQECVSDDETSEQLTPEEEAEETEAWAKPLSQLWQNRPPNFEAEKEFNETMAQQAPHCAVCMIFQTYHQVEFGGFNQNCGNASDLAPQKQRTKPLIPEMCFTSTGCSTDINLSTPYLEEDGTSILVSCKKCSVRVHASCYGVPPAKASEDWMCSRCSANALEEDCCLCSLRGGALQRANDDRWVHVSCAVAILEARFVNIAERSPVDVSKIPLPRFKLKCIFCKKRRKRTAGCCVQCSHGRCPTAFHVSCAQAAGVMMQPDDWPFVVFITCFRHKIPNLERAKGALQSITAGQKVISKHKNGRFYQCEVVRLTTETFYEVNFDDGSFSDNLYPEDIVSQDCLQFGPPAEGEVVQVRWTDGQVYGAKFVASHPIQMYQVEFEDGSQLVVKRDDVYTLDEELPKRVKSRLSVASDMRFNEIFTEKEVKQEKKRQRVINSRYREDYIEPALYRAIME
G9a inh – qHTS Assay for Inhibitors of Histone Lysine Methyltransferase G9a; AID 504332, 2011; Potency, µM (series often up to 102 µM), inactives show at the highest dose activity, negative = inhibition, most hits filed as inhibitors; Histone-lysine N-methyltransferase EHMT2 (Homo sapiens), Q96KQ7; G9a H3K9 monomethylation, AlphaScreen, 2 h; 8.8% of 350,000 active; further: on the % scale 0 is the no-effect control and ±100 the full control effect; nearly all actives have a fitted effect of over 75% in size
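Compounds were preincubated with 20 nM G9a for 15 min, after which biotinylated H3K9 peptide (500 nM) and SAM (20 uM) started a 2 h room-temperature reaction. Monomethylated product was quantified by antibody-based AlphaScreen chemiluminescence.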
PLK1 PBD inh – qHTS for Inhibitors of PLK1-PDB (polo-like kinase 1 - polo-box domain): Primary Screen; Serine/threonine-protein kinase PLK1 (Homo sapiens), P53350; Plk1 PBD binding of FITC phosphopeptide, fluorescence polarization; Potency, µM, for the others: max response, negative = inhibition, hits mostly inhibitors; 2.8% of 360,000 active; AID 720504, 2013; further: series mostly up to about 57 µM; on the % scale 0 is the no-effect control and ±100 the full control effect; nearly all actives have a fitted effect of over 65% in size
HP1b chromo inh – HTS for Inhibitors of HP1-beta Chromodomain Interactions with Methylated Histone Tails; 0.56% of 390,000 active; AlphaScreen HP1-beta / biotin-H3K9me3 peptide binding; Potency, µM (series often up to 114 µM), without a hit: top-dose activity change, negative = inhibition, actives largely listed as inhibitors; further: nearly all actives have a fitted effect of over 70% in size
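Compound inhibition of the preformed complex between 50 nM HP1-beta and 50 nM biotinylated H3K9me3 peptide was read by AlphaScreen. Buffer was PBS pH 7.4 with 0.01% Tween-20. Incubations ran 30 min at room temperature, with 10 ug/mL donor/acceptor beads.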
Sfp inh – qHTS Assay for Inhibitors of Bacillus subtilis Sfp phosphopantetheinyl transferase (PPTase); Biochemical Sfp PPTase activity, qHTS; Potency, µM, for inactives: largest response in the series, negative = inhibition, usual class: inhibitors; 4'-phosphopantetheinyl transferase ffp (Bacillus subtilis), Q9F4F7; AID 1490, 2009; 3.5% of 310,000 active;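 further: the enzyme is Sfp with the accession as filed and its product quenches rhodamine fluorescence; 0% = enzyme reaction without inhibitor and -100% = no enzyme wells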
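Reaction rates are the 30-min fluorescence difference (ex 525, em 598 nm) in wells containing 15 nM Sfp, 5 uM rhodamine-CoA and 12.5 uM BHQ-2-YbbR at pH 7.6 with 10 mM MgCl2.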
BAZ2B inh – qHTS Assay for Inhibitors of BAZ2B. AlphaScreen BAZ2B-H3K14Ac peptide displacement. Potency, µM (doses to about 114 µM), for inactives: at the top dose activity change, negative = inhibition, hits mostly inhibitors. 4.4% of 360,000 active; further: on the % scale 0 is the no-effect control and ±100 the full control effect; nearly all actives have a fitted effect of over 60% in size
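Compounds, titrated to a top concentration of 110 uM, were incubated 30 min at room temperature with preformed BAZ2B/acetyl-K14 H3 peptide complex (50 nM each). Proximity signal was measured by AlphaScreen after 20 min with beads.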
* hit, by the source's call; u = inconclusive; x = not tested or not shown; [ ] = dose if it differs, or a comment. Rows were chosen to be rich in hits. Some 12% of all compounds tested hit in one or more screens of this group. The call rests on the fitted dose curve; in most records, active means well fitted curve in the direction sought with a large enough effect; inconclusive means small, poorly fitted or top-dose-only effect, or another doubt; inactive means no such curve, though single readings can be large; an effect the other way counts as inactive or inconclusive. Potency means the concentration at half of the fitted maximal effect.

SMILES	JMJD2A Tudor inh	G9a inh	PLK1 PBD inh	HP1b chromo inh	Sfp inh	BAZ2B inh
CC(=O)c1ccc(NC(=O)c2sc(-n3nc(C)c(Cc4ccccc4)c3C)nc2C)cc1	-9.6%	7.5%[59 µM]	x	36.3%	x	-1.4%
O=C(NCC1CCCO1)c1ccc2c(c1)N(Cc1ccccc1)C(=O)CS2=O (centres undefined)	u	-4.7%[59 µM]	7.52µM*	-14.0%	3.6%	3.8%
COc1cc(/C=C2\SC(=O)NC2=O)ccc1OCC(=O)N1CCOCC1	-15.1%	x	-5.1%	12.7%	x	x
Cn1c(SSc2ccc(-c3cccnc3)n2C)ccc1-c1cccnc1	50.1µM*	x	4.23µM*	u	x	x
COC(=O)c1ccc2nc(-c3ccc(F)cc3)c(Cc3ccccc3C(F)(F)F)n2c1	x	x	1.5%	x	x	x
O=Cc1nc(-c2ccc(Cl)cc2)n2ccccc12	u	4.2%	-4.7%	45.6%	7.4%	4.4%
Cc1cc(N2C(=O)C(O)=C(C(=O)c3cc4ccccc4o3)C2c2ccc(Cl)cc2)no1 (centres undefined)	u	-6.6%[0.0925 µM]	u	-2.8%	8.2%	u
Clc1ccc(-c2ccc(CN3CCCCC3)o2)cc1	-30.6%	-15.1%	-17.1%	11.2%	-9.6%	u
CC(=O)NC(c1ccccc1)c1cc([N+](=O)[O-])c2cccnc2c1O (centres undefined)	10µM*	10µM*	1.4%	-3.0%	2.24µM*	3.55µM*
CCc1ccc(CN(C)CC(=O)Nc2ccc(S(=O)(=O)N3CCOCC3)cc2)cc1	-7.7%	-12.3%[12.7 µM]	-5.3%	37.9%	x	-1.4%
Cc1ccc2c(Cl)cc(Cl)c(OCC(=O)Nc3cccc(S(=O)(=O)N(C)C)c3)c2n1	-1.4%	16.7%[59 µM]	0.4%	36.0%	3.5%	5.2%
COc1ccc(NC(=O)CN(C)C(=O)c2cc3c(s2)CCC(C)C3)cc1 (centres undefined)	-11.8%	33.6%	-11.4%	19.4%	8.0%	-23.3%
Cc1nn(-c2ccc3nncn3n2)c(C)c1CCC(=O)Nc1ccc(OC(F)(F)F)cc1	-4.2%	26.8%[59 µM]	x	24.3%[57 µM]	x	4.5%
COC(=O)c1c(-c2cccs2)csc1NC(=O)c1ccc(Cl)cc1	-29.5%	2.24µM*	x	19.2%	x	-20.0%
CCCc1[nH][nH]c(=O)c1C(c1cccc(Cl)c1)C(C#N)C#N (centres undefined)	-28.6%	79.4µM*	10.6µM*	22.0%	-9.6%	u
O=C(O)c1ccccc1NS(=O)(=O)c1ccc(N/N=C/c2ccc(O)c(O)c2)c([N+](=O)[O-])c1	28.2µM*	x	u	14.1µM*	x	x
CN(C)c1ccc(N/C(N)=N/c2nc(C(F)(F)F)cc(C(F)(F)F)n2)cc1	-25.9%	12.6µM*	-13.9%	-17.1%	4.9%	u
Cc1c(NC(=S)N/N=C/c2ccc([N+](=O)[O-])cc2O)c(=O)n(-c2ccccc2)n1C	44.7µM*	1.5%	-19.2%	28.5%	31.3%	14.1µM*
O=C(CSc1nnc(-c2cccc(Cl)c2)o1)Nc1ccc2c(c1)OCCO2	-4.5%	-5.0%[59 µM]	-2.1%	27.7%	-14.6%	1.1%
O=C(N/N=C\c1cc(Br)c(Br)o1)c1cncc(Br)c1	-13.0%	0.0%[59 µM]	-14.5%	18.6%	-12.9%	-1.2%
Cc1ccc(-n2c(C(C)n3nc(C)c([N+](=O)[O-])c3C)n[nH]c2=S)cc1 (centres undefined)	12.6µM*	3.98µM*	-8.0%	-78.9%	-1.5%	10.4%
COc1cccc(N2CCN(CC(=O)N3CCN(S(=O)(=O)c4ccc(Cl)cc4)CC3)CC2)c1	-28.3%	u	-1.0%	21.6%	x	-27.4%
COc1ccc(NC(=O)COC(=O)c2ccc3ccccc3n2)cc1	-2.8%	-2.8%[59 µM]	0.5%	22.1%	x	4.0%
Cc1cc(C)c2cc3c(N)c(C(=O)Nc4c(C)[nH]c(=O)[nH]c4=O)sc3nc2c1	u	-14.9%	12.4%	89.3%	u	50.1µM*
O=C(Cn1nnc(-c2ccccc2)n1)N/N=C/c1cc([N+](=O)[O-])ccc1O	u	-22.0%	-4.7%	22.3%	-1.0%	u
SMILES	JMJD2A Tudor inh	G9a inh	PLK1 PBD inh	HP1b chromo inh	Sfp inh	BAZ2B inh
O=C(COC(=O)c1ccc2ccccc2c1O)NCC(F)(F)F	u	-13.4%	26.7µM*	-7.5%	8.9%	79.4µM*
O=C(CSc1cn[nH]n1)Nc1ccc(O)c(C(=O)O)c1	-19.2%	12.6µM*	u	25.4%	-4.6%	-13.5%
C/C=C/C=C/C(=O)N1CC2(CC(c3cccc(NC(=O)/C=C/C)c3)=NO2)C[C@@H]1C(N)=O (some centres undefined)	-30.3%	u	-17.4%	14.2%	28.2µM*	-1.6%
Cc1c2ccccc2c(CSC(=N)N)c2ccccc12	x	x	x	x	44.7µM*	x
CC1CN(C(=S)Nc2cccc(Cl)c2Cl)CC(C)O1 (centres undefined)	6.2%	21.0%	-5.9%	55.8%	-2.9%	5.8%
CN(C)C(=S)NCc1ccccc1	25.1µM*	x	2.67µM*	-5.3%	-5.6%	2.6%
COC(=O)c1ccc(/C=N/Nc2nc(-c3ccc(C)cc3)cs2)cc1	-10.9%	79.4µM*	-16.5%	32.0%	-26.7%	-4.6%
COc1ccc(C(=O)C2CCCN(C(=O)CCc3ccccn3)C2)c(C)c1 (centres undefined)	-2.4%	-0.7%	4.3%	35.3%	11.6%	-1.8%
O=C(Nc1sc2c(c1C(=O)O)CCC2)c1ccc(F)cc1	-18.9%	39.8µM*	-22.9%	19.4%	-6.3%	u
O=C(CCN1CCCCO1)N1CCCC(Nc2cccc(F)c2)C1 (centres undefined)	-11.4%	62.2%	-10.8%	15.7%[57 µM]	14.7%	6.1%
COc1ccc2nc(N3C(=O)C(O)=C(C(=O)c4ccco4)C3c3ccc(C)o3)sc2c1 (centres undefined)	u	25.1µM*	18.9µM*	-22.6%	x	44.7µM*
CCOc1ccc(N(C)C(=O)CCc2nnc3ccc(N4CCCCC4)nn23)cc1	-16.9%	-12.0%	-10.9%	48.2%	16.9%	-16.1%
CCn1c(CCNC(=O)c2ccc(Cl)cc2Cl)n[nH]c1=S	7.08µM*	39.8µM*	-8.8%	41.4%	3.9%	9.1%
O=C(CSc1nc(-c2ccccc2Cl)ns1)c1ccc(Cl)cc1	75.0%	96.1%	-4.7%	160.7%	3.8%	51.0%

Compound activity as filed in PubChem BioAssay.
